Bioassay records as filed in PubChem.
Sfp inh = inhibitors of Bacillus subtilis Sfp phosphopantetheinyl transferase. Biochemical Sfp PPTase activity, qHTS. Potency, µM, without a hit: largest response in the series, negative = inhibition, usual class: inhibitors. 310,000 tested, 3.5% active. AID 1490;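 also: the enzyme is Sfp with the accession as filed and its product quenches rhodamine fluorescence; 0% = enzyme reaction without inhibitor and -100% = no enzyme wells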
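Buffer: 50 mM Hepes-Na pH 7.6, 10 mM MgCl2, 0.01% Nonidet P-40, 0.01% BSA. Enzyme 15 nM, pre-exposed to compound 15 min; substrates then added and fluorescence change tracked over 30 min.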
rTrxR1 inhibitor = rat TrxR1 inhibition; O89049; recombinant rTrxR1, NADPH fluorescence consumption, selenite substrate; Potency, µM (doses to about 114 µM), inactives show at the highest dose activity change, negative = inhibition, hits mostly inhibitors; 390,000 tested, 1% active; also: nearly all actives have a fitted effect of over 65% in size
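Rat TrxR1 (90 nM in the dispensed reagent) was pre-reduced with 400 uM NADPH for 5 min at room temperature, then incubated with compound for 15 min. After 400 uM selenite was added, NADPH fluorescence (Ex 340/Em 450 nm) was followed for 8 min.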
GLS inhibitor = glutaminase GLS (human) inhibition; O94925; GLS enzymatic activity, qHTS titration; Potency, µM (titrated, usually from 45.5 µM), for inactives: top-dose activity change, negative = inhibition, hits mostly inhibitors; 410,000 tested, 0.21% active
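hKGA; 45 mM KH2PO4 pH 8.2 + 0.02% Tween-20; cpd via pin tool; 1 mM Gln soln; GluOx/HRP/Amplex Red; RT 30 min; fluor. t0 & final.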
VDR inh = blocks the human vitamin D receptor; P11473; VDR-SRC2-3 peptide fluorescence polarization, 2 h; Potency, µM, for inactives: max response, negative = inhibition, hits mostly inhibitors; 400,000 tested, 0.93% active; AID 504847
Target sequence (P11473 whole entry, looked up): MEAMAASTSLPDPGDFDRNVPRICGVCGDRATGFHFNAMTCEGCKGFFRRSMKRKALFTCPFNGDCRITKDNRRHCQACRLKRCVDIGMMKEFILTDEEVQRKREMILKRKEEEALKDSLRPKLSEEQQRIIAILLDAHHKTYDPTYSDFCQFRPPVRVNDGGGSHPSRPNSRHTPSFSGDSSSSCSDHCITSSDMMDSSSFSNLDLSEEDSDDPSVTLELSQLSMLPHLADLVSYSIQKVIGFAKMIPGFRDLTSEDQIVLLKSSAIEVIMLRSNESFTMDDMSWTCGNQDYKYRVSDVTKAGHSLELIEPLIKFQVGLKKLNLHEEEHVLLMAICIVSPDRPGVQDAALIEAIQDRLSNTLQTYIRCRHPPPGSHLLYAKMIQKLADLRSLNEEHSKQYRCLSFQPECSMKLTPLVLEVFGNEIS
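VDR–SRC2-3 interaction, FP format. Cmpds 23 nl via pintool, brief spin, 2 h ambient incubation.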
KAT2A inh = GCN5L2 (KAT2A) acetyltransferase inhibition | Potency, µM (series often up to 58.9 µM), without a hit: at the top dose activity change, negative = inhibition, most hits filed as inhibitors | 390,000 tested, 0.21% active | GCN5L2 HAT assay, ThioGlo1 CoA-SH fluorescence
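Compounds, pin-transferred from DMSO stocks, meet 20nM GCN5L2 for 15 min before the reaction begins with H3(1-25) peptide (75uM) and acetyl-CoA (70uM). Thiol-reactive ThioGlo1 reports CoA release over 20 min at room temperature.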
TrxR1 substrate = substrates of rat thioredoxin reductase 1; O89049; purified TrxR1 substrate turnover, NADPH consumption readout; Potency, µM (series often up to 114 µM), for inactives: at the top dose activity change, negative = substrate turnover; 390,000 tested, 0.01% active; AID 588456; also: nearly all actives have a fitted effect of over 50% in size
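Rat TrxR1, dispensed at 90 nM, was prereduced with 400 uM NADPH (final) for 5 min at ~22 deg C, then incubated with compound 15 min before 400 uM selenite. A first-read NADPH fluorescence drop versus no-compound background flagged substrates.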
Numbers without * were called inactive; u = inconclusive; x = not tested or not shown; [ ] = remark or other dose. Only some compounds are listed: those with a hit (about 3.8% of all), similar ones and a draw of the others. Calls follow the shape of the dose curve; as a rule, active = well fitted curve in the direction sought with a large enough effect; inconclusive = small, poorly fitted or top-dose-only effect, or another doubt; inactive = no such curve, though single readings can be large; an effect the other way counts as inactive or inconclusive. Unless noted, % is scaled to controls: 0 for no effect and ±100 for the full control effect; potency is read from the fitted curve at half-maximal effect.

SMILES	Sfp inh	rTrxR1 inhibitor	GLS inhibitor	VDR inh	KAT2A inh	TrxR1 substrate
Nc1c(N=O)c(=O)[nH]c(=O)n1-c1ccccc1	x	8%[57.1 µM]	-6%	-12%	x	-12%
O=C(COC(=O)CSc1ccc([N+](=O)[O-])cc1)NCCc1ccccc1	x	1%	3%	-19%	-2%	-3%
Cc1cccc(NC(=O)CN2C(=O)N/C(=C/c3ccc(C)s3)C2=O)c1	-20%	-12%	10%	-9%	1%	-12%
CCOC(=O)c1cc2c(N)c(C(=O)c3cc(C#N)c(SC)nc3C)sc2nc1C	40µM*	-7%	7%	-8%	-2%	17%
O=C(O)c1c2c(nc3ccccc13)/C(=C/c1ccc(O)cc1)CCC2	12%	-25%	-2%	-2%	-12%	-10%
O=c1cc(/C=C/c2ccccc2)oc2c1ccc1ccccc12	79µM*	u	1%	u	-8%	79%
COc1ccc(C2=NOC(C)(c3sc(-c4ccc(Cl)cc4)nc3C)C2)cc1 (configuration not stated)	x	25%	4%	-18%	x	-1%
O=C(COC(=O)c1cc(-c2ccc(Cl)s2)nc2ccccc12)NCc1ccco1	13µM*	u	-4%	79µM*	-27%	12%[57.1 µM]
CC1CCCC(C)N1/N=C/c1ccccc1F (configuration not stated)	50µM*	16%[57.1 µM]	-11%	-24%	1%	11%[57.1 µM]
Cc1sc2ncn(CC(=O)NCc3ccccc3)c(=O)c2c1C	-2%	21%	-23%	u	-14%	12%
COc1ccc(-n2nc(C(=O)NCC(=O)NC(C)C)c3ccccc3c2=O)cc1Cl	5%	18%	-1%	1%	7.1µM*	0%
CCCCn1c(=O)[nH]c(=O)c2c1nc(-c1ccc(-c3ccccc3Br)o1)n2CC	14µM*	u	5%	-10%	-9%	3%
Fc1ccc(-n2c(Cc3cccs3)n[nH]c2=S)cc1Cl	7%	-9%	-17%	15%	-2%	5%
N#CCCn1cc(C(=O)Nc2ccc(C(=O)O)cc2)c(-c2cccs2)n1	-4%	25%	u	u	-2%	-3%
Cc1cc(Nc2ccc(Cl)cc2)nc(N)n1	16%	-4%	-6%	-10%	-17%	4%[57.1 µM]
COc1ccc2cc(C3CC(c4ccco4)=NN3S(C)(=O)=O)c(Cl)nc2c1 (configuration not stated)	50µM*	50µM*	-8%	-17%	-9%	1%
COC(=O)C1=C(C)NC(=O)/C1=C\N(C)C	-4%	16µM*	-10%	-11%	-4%	0%[57.1 µM]
COc1ccc(C(=O)Nc2c(O)ccc3ccccc23)cc1OC	x	0%[57.1 µM]	-29%	-1%	x	5%[57.1 µM]
O=C(O)CN1C(=O)/C(=C/c2ccc(N3CCCCC3)o2)SC1=S	28µM*	28µM*	11µM*	u	-19%	5%
Cc1cc(SCC(=O)N/N=C/c2ccc(O)c(O)c2O)c(C)cc1Br	10µM*	-28%	-10%	-18%	-30%	-13%
CC(=O)CCc1oc2ccc([N+](=O)[O-])cc2c1-c1ccc(C)o1	-20%	9%[57.1 µM]	-2%	-19%	-8%	5%[57.1 µM]
COc1ccc(-n2c(C)nc3sc4c(c3c2=O)CCCC4)cc1	9%	x	x	x	3%	x
O=C1NC(=O)C(c2ccc(Cl)cc2Cl)N1 (configuration not stated)	x	-7%	1%	-3%	x	-6%
COc1cc(OC)c(OC)cc1/C=N/n1c(COc2ccccc2)n[nH]c1=S	45µM*	-4%[57.1 µM]	u	-24%	1%	8%[57.1 µM]
CC(C)(C)c1ccc2c(c1)OC(C(=O)N/N=C\c1ccc(-c3cccc(C(=O)O)c3)o1)CO2 (configuration not stated)	50µM*	-7%	u	u	-22%	6%
SMILES	Sfp inh	rTrxR1 inhibitor	GLS inhibitor	VDR inh	KAT2A inh	TrxR1 substrate
CCCCCCC(=O)N(O)C1CC(=O)N(c2ccc(F)cc2)C1=O (configuration not stated)	20µM*	3.5µM*	-13%	40µM*	-23%	12%[57.1 µM]
O=C(CNC(=O)C1CCCCC1)OCn1nnc2ccccc2c1=O	12%	-2%	1%	u	0%	-7%
CCN(CC)C(=O)[C@H]1C[C@H](CC(=O)NCCCN(C)C)C(=O)N2CCc3c([nH]c4cc(-c5ccco5)ccc34)[C@]12C	x	-8%	3%	-8%	-9%	45%
COc1ccc(C(=O)Cn2c(=O)oc3ccc(C)cc32)cc1	20%	18%[0.0914 µM]	-5%	u	-16%	-4%
CCOC1=C2[C@H](c3ccccc3)N(S(=O)(=O)c3ccc(C)cc3)C(C(C)(C)C)[C@H]2C(C#N)(C#N)C(C#N)(C#N)C1 (some centres not stated)	x	x	2.2µM*	x	x	x
O=C(NCCc1ccccc1)C(c1cccs1)N(C(=O)c1csnn1)C1CC1 (configuration not stated)	5%	24%	-8%	-9%	-5%	12%
O=c1c(-c2ccccc2)nc2cnc(N3CCNCC3)nc2n1Cc1ccc(F)cc1	-11%	x	x	-12%	18µM*	x
Cc1cnc(C(=O)Nc2nnc(C(C)C)s2)cn1	u	18%	1%	7%	-21%	-3%
Nc1nnc(SCC(=O)c2ccc([N+](=O)[O-])cc2)s1	4%	u	17%	5%	5%	1%[11.4 µM]
O=C(CSC1=NS(=O)(=O)c2cc(F)ccc2N1)Nc1ccccc1	x	16%	12%	-8%	1%	6%
O=C(N/N=C/c1ccc(Cl)cc1Cl)c1ccc(-n2cnnn2)cc1	x	15%	2%	1%	-7%	5%
C/C(CC(=O)Nc1ccc2ccccc2c1)=N\NC(=O)c1ccc(O)c(O)c1	11%	u	6.3µM*	6%	-11%	-3%[0.0914 µM]
CCS(=O)(=O)Nc1ccc(C(=O)CC2(O)C(=O)Nc3ccccc32)cc1 (configuration not stated)	11%	-4%	4%	2%	-7%	-6%
CCc1ccccc1NC(=O)Cn1c(=O)n(Cc2ccco2)c(=O)c2sc3ccccc3c21	x	-7%	1%	-6%	-5%	0%
COc1ccc2c(c1)-c1nc(NC(=O)c3cc(OC)c(OC)c(OC)c3)sc1CC2	x	29%	16%	-11%	-19%	16%
CCN(Cc1nc(-c2ccccc2)no1)C(=O)COc1cccc(OC)c1	-4%	-5%	5%	3%	2%	-6%
CCS(=O)(=O)N1CCN(c2ccc(S(=O)(=O)N3CCOCC3)cc2)CC1	6%	-7%	-4%	-4%	2%	u
Cc1cc(C)nc(/N=c2/ssnc2Cl)c1	20µM*	0%	10%	28µM*	-6%	-3%
COc1cc(/C=N\NC(=O)c2ccc(C)nc2)ccc1OC(=O)c1ccco1	-1%	17%[57.1 µM]	0%	8%	-9%	-5%[57.1 µM]
COc1ccc2c(c1)nc(SCC(=O)C(C)(C)C)n2C	56µM*	13%	3%	u	-1%	-7%[57.1 µM]
